In all, about 1,900 compounds went through this assay and about 1,200 (63%) were called active. The set was probably picked from earlier hits. These entries were drawn from the full list. Values without a mark were called inactive. Rule as the data show it: active = inhibition above about 22%; inactive = the rest.
Assay: cytotoxic compounds in IEC-6 epithelial cells, confirmation, cytotoxicity control, cell-based, luminescence (AID 1907);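 also: 0% = vehicle and 100% = reference cytotoxic drug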
Details: IEC-6 rat intestinal epithelial viability, at 5 µM, hits give high values

Compound	inhibition
COc1cc(-n2c(=S)[nH]c3ccc(C)cc3c2=O)c(Cl)cc1Cl	-14.8%
Cc1cc2ccccn2c1C(C[N+](=O)[O-])c1c(F)cccc1Cl (stereo not drawn)	10.8%
CC1=CC(=Cc2sc3ccccc3[n+]2C)C=C(C)O1	32.9% (active)
